target: Estrogen receptor beta (Homo sapiens) (UniProt Q92731); assay: ERbeta ligand binders by competition, primary screen, cell-based, Cos7 ERbeta-GFP, flow cytometry (AID 1210); details: fluorescent estrogen binding, ligand binding inhibition, at 0.1 µM, stronger effect = higher value;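 note: 0% = DMSO vehicle wells and 100% = complete loss of labeled estradiol signal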
Sequence (Q92731 whole entry, looked up): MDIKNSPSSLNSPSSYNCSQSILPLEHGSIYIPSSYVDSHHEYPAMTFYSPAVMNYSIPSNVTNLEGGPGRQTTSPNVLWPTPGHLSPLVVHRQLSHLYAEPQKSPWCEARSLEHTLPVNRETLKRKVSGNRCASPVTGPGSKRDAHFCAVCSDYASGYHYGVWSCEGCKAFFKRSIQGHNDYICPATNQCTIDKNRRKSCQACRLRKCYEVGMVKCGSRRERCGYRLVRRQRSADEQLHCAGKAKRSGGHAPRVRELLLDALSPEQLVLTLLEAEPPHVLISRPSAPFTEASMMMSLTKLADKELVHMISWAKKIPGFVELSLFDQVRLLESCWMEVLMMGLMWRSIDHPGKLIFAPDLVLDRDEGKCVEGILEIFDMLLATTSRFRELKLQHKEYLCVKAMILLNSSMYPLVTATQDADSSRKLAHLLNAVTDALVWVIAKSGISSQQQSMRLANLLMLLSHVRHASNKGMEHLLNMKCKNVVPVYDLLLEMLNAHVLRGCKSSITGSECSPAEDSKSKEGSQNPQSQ

Compound	inhibition [%]
COc1ccc(CCn2c(SCC(=O)Nc3cc(C)on3)nc3ccsc3c2=O)cc1OC	18
O=C1c2ccccc2C(=O)N1/N=C/c1ccc(O)c(O)c1	54
CCc1ccc(Nc2nc(N)nc(CSc3nnnn3-c3ccccc3)n2)cc1	8
Oc1c(Cl)cc(Cl)cc1Sc1cc(Cl)cc(Cl)c1O	22
CN(C)CC(=O)N1c2ccccc2CCc2ccc(NC(=O)c3ccc(N)cc3)cc21	62
Nc1ccc(-c2nc3ccc(C(=O)O)cc3s2)cc1	10
CC(=O)Nc1nonc1-c1nc2ccccc2n1N(C(C)=O)C(C)=O	70
O=C(Nc1ccc2oc(-c3ccccc3F)nc2c1)c1cncc(Br)c1	25
O=c1cc(CSc2nnnn2-c2ccccc2)nc(Nc2ccc(F)cc2)[nH]1	25
O=C(Cc1cccs1)Nc1ccc(-c2nnn(CC(=O)N3CCOCC3)n2)cc1	2
Cc1ccc(C)n1-c1sccc1C(=O)O	26
CCOc1ccc(CC2S/C(=N/c3ccccn3)NC2=O)cc1 (stereo not drawn)	15
CCOC(=O)CSc1nn(C)c(=S)s1	72

— PubChem BioAssay AID1210 (NMMLSC, 2008)
